According to PubChem BioAssay:
Results filed as inconclusive are left out. Active and inactive are the calls of the source.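 How the source made its calls, unless noted: active means efflux inhibition above 0.42, the validation set average plus 4 SD; inconclusive means no clear call, values can overlap the other calls; inactive means the rest.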

Tests used:
[1] = rapamycin-like changes in RPL19A-GFP expression – cell-based, S. cerevisiae, multiplex flow cytometry, primary screen (AID 1862; in the data active means percent of DMSO control GFP below about 86%;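 further: lower values mimic rapamycin by blocking the RPL19A rise seen in DMSO cells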); settings: S. cerevisiae RPL19A-GFP strain, flow cytometry fluorescence, 3 h; at 10 µM; stronger effect = lower value
[2] = TOR pathway GLN3 branch reporter MEP2-GFP changes – S. cerevisiae, multiplex flow cytometry, primary screen (AID 1867;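 active means GFP response, as percent of the DMSO control, above the screen-wide mean plus 3 SD, about 139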;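 further: median GFP channel fluorescence of barcode-gated MEP2-GFP cells measured by flow cytometry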); settings: S. cerevisiae MEP2-GFP strain, 3 h, at 10 µM, stronger effect = higher value, 100% means same as DMSO wells
[3] = TOR pathway RTG branch CIT2 reporter changes – S. cerevisiae, GFP fusion, multiplex flow cytometry, primary screen (AID 1870;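 active means percent response above a set limit, the screen-wide mean plus 3 SD, cut at about 130% in these data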;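 further: barcoded CIT2-GFP strain pooled with four other GFP strains with rapamycin as positive control; median GFP fluorescence per well over plate mean of DMSO wells so 100% = DMSO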); settings: S. cerevisiae CIT2-GFP expression, 3 h, at 10 µM, stronger effect = higher value
[4] = TOR pathway LAP4-GFP level changes – S. cerevisiae, multiplex flow cytometry, primary screen (AID 1873;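 active means GFP signal, as percent of the solvent control, above the screen mean plus 3 SD, about 149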); settings: S. cerevisiae LAP4-GFP expression, 3 h, at 10 µM, stronger effect = higher value
[5] = yeast AGP1-GFP level changes, GLN3 branch – cell-based, multiplex flow cytometry, S. cerevisiae, primary screen (AID 1887;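 active means GFP signal above the screen-wide mean plus 3 SD, that is over about 124.5% of the solvent control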;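 further: AGP1-GFP fusion strain of S. cerevisiae within a five-strain barcoded multiplex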); settings: 3 h, at 10 µM, stronger effect = higher value
[6] = hit retest on RPL19A-GFP reporter strain – cell-based, S. cerevisiae, flow cytometry, cherry picks, mother/daughter gates, confirmation (AID 2270;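 active means GFP response below 50% of the DMSO control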); settings: 3 h, at 10 µM, stronger effect = lower value, 100 = same GFP as DMSO wells
[7] = yeast TOR pathway reporter LAP4-GFP change – cell-based, cherry picks, flow cytometry, mother/daughter gates, confirmation (AID 2271;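 active means GFP response above 150% of the DMSO control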;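 further: ratio of sample to DMSO plate mean so 100% equals DMSO level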); settings: S. cerevisiae LAP4-GFP strain, 3 h, at 10 µM, stronger effect = higher value, 100 means same as DMSO control
[8] = TOR pathway reporter MEP2-GFP, retest of hits – S. cerevisiae, flow cytometry GFP, cherry picks, confirmation (AID 2272;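 active means GFP response above 150% of the DMSO control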;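 further: ratio of well signal to plate DMSO mean so 100% equals DMSO level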); settings: S. cerevisiae MEP2-GFP strain, 3 h, at 10 µM, stronger effect = higher value
[9] = TOR pathway CIT2 reporter hit retest – S. cerevisiae, GFP fusion, cherry picks, mother/daughter gates, confirmation (AID 2274;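 active means GFP response above 150% of the DMSO level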); settings: S. cerevisiae CIT2-GFP strain, flow cytometry, 3 h, at 10 µM, stronger effect = higher value
[10] = reduced mouse 2C T cell binding to pMHC/ICAM-1 vesicles – MLPCN validation set, flow cytometry, LFA-1/ICAM-1 modulator project, pilot screen (AID 2523;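 active means response below a set limit, under 55% cells CD8-positive and vesicle-bound, and CD8 cells' 90th-percentile brightness under 279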;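 on vesicle binding response: mean PE anti-B7-1 fluorescence of CD8+ cells relative to row control; 100% = QL9-loaded vesicles with DMSO vehicle in the same plate row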); settings: 2C mouse CD8+ T cells, at 7 µM, stronger effect = lower value; double positive events: measured here: CD8+/vesicle+ event percentage
[11] = biological target: Beta-adrenergic receptor kinase 1 (Homo sapiens) (UniProt P25098); assay: GRK2 binders displacing RNA aptamer, biochemical, validation, human GRK2, bead flow cytometry (AID 488806;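 active means aptamer binding inhibition above 30%, about 3 SD of noise from non-fluorescent compounds; inactive means inhibition at or below 30%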); settings: bead-bound GRK2, FAM-aptamer displacement, at 10 µM, stronger effect = higher value
[12] = biological target: Beta-2 adrenergic receptor (Homo sapiens) (UniProt P07550); assay: agonist-induced loss of surface beta2AR – cell-based, FAP fluorogen, flow cytometry, validation set, pilot screen (AID 504459;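 active means percent response above 42, roughly 3 SD of non-fluorescent test compounds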;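 further: agonist-driven loss of surface beta2AR via internalization measured by FAP dye flow cytometry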); settings: Am2.2-beta2AR cells, at 10 µM, stronger effect = higher value
[13] = biological target: AP-2 complex subunit beta (Homo sapiens) (UniProt P63010); assay: beta-arrestin/AP2 interaction blockers – biochemical, validation set, GST-AP2 beads, flow cytometry, pilot screen (AID 504541;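 active means inhibition above 54%, about 3 SD of non-fluorescent compounds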;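 further: AP2 carries R879A mutation and is captured from E. coli lysate; bead-bound FITC arrestin peptide fluorescence measuring arrestin peptide binding to AP2; 0% = DMSO wells and 100% = excess unlabeled arrestin peptide control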); settings: FITC arrestin peptide, at 10 µM, stronger effect = higher value, AP2 beta2 appendage fragment, R879A mutant
[14] = cytosolic pH regulators acting via V-ATPase – S. cerevisiae, pHLuorin, HTS validation (AID 504600; in the data active means response above about 15%;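 further: plate controls were DMSO for no effect and reference compound for full effect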); settings: V-ATPase proton transport, at 10 µM, stronger effect = higher value
[15] = test system: anti-desmoglein-3 scFv antibody binding to human DSG3; assay: blockers of pathogenic pemphigus antibody–desmoglein-3 binding – biochemical, validation compound set, bead-based, flow cytometry, pilot screen (AID 588368;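 active means binding below the plate cutoff, the plate median minus 3 SD, with a reading above zero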;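 further: signal is the median channel fluorescence of bead-bound GFP antibody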); settings: Protein G beads, DSG3-Fc, scFv-GFP binding, at 10 µM, stronger effect = lower value
[16] = Nile Red efflux blockade in pump-expressing yeast – validation compound set, multiplex, phenotypic, pilot screen (AID 588506);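 further: Nile Red retained in cells so higher fluorescence means more efflux inhibition; 0 = negative control wells and 1 = enniatin B 25 µM full block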; settings: S. cerevisiae pump-expressing triplex, Nile Red efflux flow cytometry; at 10 µM; stronger effect = higher value; the pumps come from Candida albicans
[17] = biological target: ATP-binding cassette sub-family B member 6 (Homo sapiens) (UniProt Q9NP58); assay: blockers of ABCB6-driven porphyrin uptake – K562-ABCB6 cells, flow cytometry, validation set, pilot screen (AID 588550;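 active means inhibition above the screen-wide mean plus 3 SD, about 51%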;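 further: 0% = DMSO wells and 100% = benzethonium chloride 70 µM positive control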); settings: K562-ABCB6 porphyrin accumulation, 1 h, at 10 µM, stronger effect = higher value
[18] = AML differentiation inducers, ER-HoxA9 marrow cells – cell-based, GFP/MAC1 double positive, flow cytometry, validation set, primary screen (AID 588685;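 active means differentiation response of at least 50%, scaled between solvent and reference control, from cells with both markers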;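 further: compound exposure lasts four days before antibody staining and flow analysis; 0% = DMSO wells and 100% = 5 µM fulvestrant positive control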); settings: stronger effect = higher value, normalized: vehicle 0, fulvestrant 100
[19] = biological target: Integrin beta-1 (Homo sapiens) + Integrin alpha-4 (Homo sapiens) (UniProt P13612+P05556); assay: alpha4beta1 integrin LIBS antibody binding reduction – U937 cells, HUTS-21 mAb, flow cytometry, validation set, VLA-4 allosteric modulator project, pilot screen (AID 2674;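 active means inhibition above 50%, about 3 SD of the validation set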;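 further: antibody binding induced by the VLA-4 ligand LDV present at three times its Kd; 0% = LDV ligand with antibody and no compound and 100% = antibody without LDV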); settings: HUTS-21 LIBS mAb binding, at 6.7 µM, stronger effect = higher value, binding induced by LDV ligand
[20] = calorie-restriction mimetic ROS inhibitors, yeast – validation compound set, pilot screen (AID 2706;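 active means superoxide response below 65% of plate, a cut near 3 SD across the whole screen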;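 further: yeast exposed to compound for one week at 30 degrees C before staining; 100% = mean of all compound wells on the same plate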); settings: S. cerevisiae aging, superoxide DHE fluorescence; at 10 µM; stronger effect = lower value
[21] = measured here: daughter cell gate
[22] = measured here: mother cell gate
[23] = measured here: daughter cell gate response
[24] = measured here: mother cell gate response

Sequence of ATP-binding cassette sub-family B member 6 (Homo sapiens) (Q9NP58 whole entry, looked up): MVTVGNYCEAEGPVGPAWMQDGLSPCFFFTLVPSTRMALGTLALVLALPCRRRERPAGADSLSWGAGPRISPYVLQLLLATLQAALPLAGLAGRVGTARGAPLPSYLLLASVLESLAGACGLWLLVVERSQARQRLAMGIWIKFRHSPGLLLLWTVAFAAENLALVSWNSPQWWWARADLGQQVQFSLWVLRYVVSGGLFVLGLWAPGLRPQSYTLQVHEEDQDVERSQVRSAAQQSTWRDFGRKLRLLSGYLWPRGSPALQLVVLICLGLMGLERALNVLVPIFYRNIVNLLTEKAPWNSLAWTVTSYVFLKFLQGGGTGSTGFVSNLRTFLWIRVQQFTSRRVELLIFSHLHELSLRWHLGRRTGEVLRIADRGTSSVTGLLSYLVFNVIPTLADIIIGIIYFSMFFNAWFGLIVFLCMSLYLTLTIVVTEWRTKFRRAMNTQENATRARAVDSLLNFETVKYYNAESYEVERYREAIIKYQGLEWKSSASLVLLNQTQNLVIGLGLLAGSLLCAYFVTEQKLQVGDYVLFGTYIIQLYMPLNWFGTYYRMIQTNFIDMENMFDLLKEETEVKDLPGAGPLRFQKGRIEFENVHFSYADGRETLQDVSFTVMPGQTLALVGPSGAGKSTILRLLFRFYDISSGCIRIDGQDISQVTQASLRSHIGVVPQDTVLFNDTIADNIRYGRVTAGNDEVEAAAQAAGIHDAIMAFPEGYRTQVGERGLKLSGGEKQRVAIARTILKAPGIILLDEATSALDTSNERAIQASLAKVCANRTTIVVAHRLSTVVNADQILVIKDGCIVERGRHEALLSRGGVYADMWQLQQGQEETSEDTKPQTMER
Sequence of Beta-2 adrenergic receptor (Homo sapiens) (P07550 whole entry, looked up): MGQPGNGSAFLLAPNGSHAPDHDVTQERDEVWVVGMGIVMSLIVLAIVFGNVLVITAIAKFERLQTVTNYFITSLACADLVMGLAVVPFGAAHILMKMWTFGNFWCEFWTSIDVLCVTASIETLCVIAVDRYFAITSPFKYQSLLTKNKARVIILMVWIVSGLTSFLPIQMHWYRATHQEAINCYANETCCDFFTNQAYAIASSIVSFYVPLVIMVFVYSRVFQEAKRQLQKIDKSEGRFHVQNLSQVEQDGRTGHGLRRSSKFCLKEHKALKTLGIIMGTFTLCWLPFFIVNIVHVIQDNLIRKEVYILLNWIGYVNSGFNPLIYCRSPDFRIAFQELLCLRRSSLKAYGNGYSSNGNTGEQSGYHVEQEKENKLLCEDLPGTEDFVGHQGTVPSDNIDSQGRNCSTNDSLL
Sequence of Beta-adrenergic receptor kinase 1 (Homo sapiens) (P25098 whole entry, looked up): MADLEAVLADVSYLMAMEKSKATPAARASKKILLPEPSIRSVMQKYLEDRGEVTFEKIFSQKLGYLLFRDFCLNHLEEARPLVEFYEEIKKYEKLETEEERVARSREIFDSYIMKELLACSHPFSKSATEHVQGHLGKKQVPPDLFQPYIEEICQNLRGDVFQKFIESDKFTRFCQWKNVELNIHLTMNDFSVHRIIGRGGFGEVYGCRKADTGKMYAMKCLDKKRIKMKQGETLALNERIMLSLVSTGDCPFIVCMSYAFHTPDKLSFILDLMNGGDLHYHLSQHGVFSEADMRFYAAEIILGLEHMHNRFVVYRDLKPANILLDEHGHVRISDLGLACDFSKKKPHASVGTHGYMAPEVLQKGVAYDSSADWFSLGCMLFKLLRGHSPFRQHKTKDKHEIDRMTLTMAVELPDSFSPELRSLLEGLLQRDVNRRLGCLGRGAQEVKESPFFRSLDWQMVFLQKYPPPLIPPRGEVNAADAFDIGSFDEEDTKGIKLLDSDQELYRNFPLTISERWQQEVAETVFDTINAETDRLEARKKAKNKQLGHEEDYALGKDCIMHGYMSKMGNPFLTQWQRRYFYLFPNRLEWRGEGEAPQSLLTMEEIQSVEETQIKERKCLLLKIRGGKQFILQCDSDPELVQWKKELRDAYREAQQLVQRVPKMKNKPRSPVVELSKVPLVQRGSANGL
Sequence of AP-2 complex subunit beta (Homo sapiens) (P63010 whole entry, looked up, the tested form may be a part, one chain of several): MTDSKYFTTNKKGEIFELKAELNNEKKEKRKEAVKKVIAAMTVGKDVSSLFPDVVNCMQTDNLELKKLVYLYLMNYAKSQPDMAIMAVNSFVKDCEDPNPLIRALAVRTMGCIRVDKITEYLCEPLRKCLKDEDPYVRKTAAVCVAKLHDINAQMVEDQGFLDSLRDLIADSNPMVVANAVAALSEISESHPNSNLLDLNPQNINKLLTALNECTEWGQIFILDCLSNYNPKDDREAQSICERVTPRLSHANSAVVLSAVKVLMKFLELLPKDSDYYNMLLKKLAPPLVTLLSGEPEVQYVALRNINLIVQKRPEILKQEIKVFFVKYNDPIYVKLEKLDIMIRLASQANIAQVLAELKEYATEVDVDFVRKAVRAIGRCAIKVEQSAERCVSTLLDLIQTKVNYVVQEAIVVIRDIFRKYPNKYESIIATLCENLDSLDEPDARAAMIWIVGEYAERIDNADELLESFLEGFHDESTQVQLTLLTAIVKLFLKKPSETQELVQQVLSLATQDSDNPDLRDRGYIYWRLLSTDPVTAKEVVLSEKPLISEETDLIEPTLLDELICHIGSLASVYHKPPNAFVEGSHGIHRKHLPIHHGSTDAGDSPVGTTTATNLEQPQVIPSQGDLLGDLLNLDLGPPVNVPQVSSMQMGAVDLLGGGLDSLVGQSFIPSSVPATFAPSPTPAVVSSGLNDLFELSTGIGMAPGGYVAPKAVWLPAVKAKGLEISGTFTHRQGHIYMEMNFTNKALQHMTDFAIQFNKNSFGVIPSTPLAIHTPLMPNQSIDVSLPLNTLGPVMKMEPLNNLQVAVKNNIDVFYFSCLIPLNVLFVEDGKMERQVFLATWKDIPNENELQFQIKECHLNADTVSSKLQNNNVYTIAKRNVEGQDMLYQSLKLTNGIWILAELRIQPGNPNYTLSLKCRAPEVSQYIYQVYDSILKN
Sequence of Integrin beta-1 (Homo sapiens) + Integrin alpha-4 (Homo sapiens) (P05556 whole entry, looked up): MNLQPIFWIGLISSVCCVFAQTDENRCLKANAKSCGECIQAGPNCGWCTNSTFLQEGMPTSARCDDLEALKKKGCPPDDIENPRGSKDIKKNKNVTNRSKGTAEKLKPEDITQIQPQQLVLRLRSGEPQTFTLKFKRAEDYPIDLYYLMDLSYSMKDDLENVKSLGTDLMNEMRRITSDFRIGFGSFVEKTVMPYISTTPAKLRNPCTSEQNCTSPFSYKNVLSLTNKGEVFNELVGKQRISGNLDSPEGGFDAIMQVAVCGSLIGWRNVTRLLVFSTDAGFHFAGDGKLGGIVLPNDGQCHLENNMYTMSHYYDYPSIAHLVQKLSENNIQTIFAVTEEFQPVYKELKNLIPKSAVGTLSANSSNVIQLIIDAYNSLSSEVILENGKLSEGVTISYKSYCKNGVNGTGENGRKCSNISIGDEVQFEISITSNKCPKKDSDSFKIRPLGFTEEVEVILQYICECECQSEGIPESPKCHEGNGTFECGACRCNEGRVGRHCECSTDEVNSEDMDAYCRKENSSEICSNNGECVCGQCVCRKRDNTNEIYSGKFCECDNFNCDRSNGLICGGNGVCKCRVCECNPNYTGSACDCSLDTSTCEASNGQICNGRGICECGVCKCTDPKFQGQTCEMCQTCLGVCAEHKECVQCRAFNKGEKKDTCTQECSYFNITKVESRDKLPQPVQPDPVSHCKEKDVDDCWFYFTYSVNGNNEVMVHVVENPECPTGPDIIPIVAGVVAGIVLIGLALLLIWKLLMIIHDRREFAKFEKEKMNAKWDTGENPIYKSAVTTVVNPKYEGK
Sequence of Integrin beta-1 (Homo sapiens) + Integrin alpha-4 (Homo sapiens) (P13612 whole entry, looked up): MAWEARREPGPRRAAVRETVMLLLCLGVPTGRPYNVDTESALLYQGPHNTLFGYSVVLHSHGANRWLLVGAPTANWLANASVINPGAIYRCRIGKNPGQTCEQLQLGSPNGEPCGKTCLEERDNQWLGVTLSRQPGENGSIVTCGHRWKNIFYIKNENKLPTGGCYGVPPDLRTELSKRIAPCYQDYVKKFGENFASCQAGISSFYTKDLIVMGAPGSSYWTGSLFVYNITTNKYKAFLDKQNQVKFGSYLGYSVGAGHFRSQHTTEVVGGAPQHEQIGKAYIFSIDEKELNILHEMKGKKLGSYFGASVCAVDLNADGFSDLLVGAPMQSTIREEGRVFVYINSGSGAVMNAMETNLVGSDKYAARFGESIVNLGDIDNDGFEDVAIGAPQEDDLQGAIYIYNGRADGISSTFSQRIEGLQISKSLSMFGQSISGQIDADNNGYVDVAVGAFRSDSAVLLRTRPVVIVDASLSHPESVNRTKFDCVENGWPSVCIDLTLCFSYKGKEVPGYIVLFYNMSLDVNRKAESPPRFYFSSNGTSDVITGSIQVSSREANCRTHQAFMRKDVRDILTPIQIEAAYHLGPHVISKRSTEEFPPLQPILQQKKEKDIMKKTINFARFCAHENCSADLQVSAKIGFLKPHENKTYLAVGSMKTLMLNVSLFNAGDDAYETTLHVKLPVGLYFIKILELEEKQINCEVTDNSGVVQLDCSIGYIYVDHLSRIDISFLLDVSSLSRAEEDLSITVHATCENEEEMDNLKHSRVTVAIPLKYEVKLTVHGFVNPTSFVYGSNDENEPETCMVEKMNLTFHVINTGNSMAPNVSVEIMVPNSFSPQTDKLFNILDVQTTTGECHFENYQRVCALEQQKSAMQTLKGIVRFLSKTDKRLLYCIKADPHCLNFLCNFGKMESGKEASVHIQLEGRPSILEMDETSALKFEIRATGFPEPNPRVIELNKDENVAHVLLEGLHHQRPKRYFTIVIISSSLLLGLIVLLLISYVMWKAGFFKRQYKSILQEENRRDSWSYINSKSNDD

SMILES: COc1cc(/C=C/C(=O)CC(=O)/C=C/c2ccc(O)c(OC)c2)ccc1O
- percent of DMSO control GFP [1]: 117% (inactive)
- GFP response vs DMSO [2]: 114% (inactive)
- percent response of DMSO control [3]: 135% (active)
- GFP response vs DMSO [4]: 114% (inactive)
- GFP response, % of DMSO [5]: 95.1% (inactive)
- GFP response vs DMSO [6]: 105% (inactive)
- GFP response relative to DMSO [7]: 93.8% (inactive)
- GFP response vs DMSO [8]: 111% (inactive)
- GFP response, % of DMSO [9]: 111% (inactive)
- double positive events [10]: 61.2%
- vesicle binding response [10]: 39.9% (inactive)
- aptamer binding inhibition [11]: 6% (inactive)
- response [12]: -195% (inactive)
- inhibition [13]: 14.9% (inactive)
- response [14]: -4.77% (inactive)
- binding (% of control) [15]: 129% (inactive)
- efflux inhibition (fraction of control) [16]: 0.24 (inactive)
- inhibition [17]: -398% (inactive)
- differentiation response [18]: 18.8% (inactive)

SMILES: CC(=O)[C@H]1CC[C@H]2[C@@H]3CCC4=CC(=O)CC[C@]4(C)[C@H]3CC[C@]12C
- percent of DMSO control GFP [1]: 100% (inactive)
- GFP response vs DMSO [2]: 108% (inactive)
- percent response of DMSO control [3]: 98.6% (inactive)
- GFP response vs DMSO [4]: 94.8% (inactive)
- GFP response, % of DMSO [5]: 104% (inactive)
- GFP response vs DMSO [6]: 99.9% (inactive)
- GFP response vs DMSO [6, 21]: 99.3%
- GFP response vs DMSO [6, 22]: 100%
- GFP response relative to DMSO [7]: 100% (inactive)
- GFP response relative to DMSO [7, 23]: 97.9%
- GFP response relative to DMSO [7, 24]: 101%
- GFP response vs DMSO [8]: 99.5% (inactive)
- GFP response, % of DMSO [9]: 97.8% (inactive)
- GFP response, % of DMSO [9, 21]: 96.4%
- GFP response, % of DMSO [9, 22]: 98%
- double positive events [10]: 64%
- vesicle binding response [10]: 119% (inactive)
- inhibition [19]: 21.7% (inactive)
- superoxide response (% of plate) [20]: 136% (inactive)
- aptamer binding inhibition [11]: 5% (inactive)
- response [12]: -14.3% (inactive)
- inhibition [13]: -3.41% (inactive)
- response [14]: 5.39% (inactive)
- binding (% of control) [15]: 99.6% (inactive)
- efflux inhibition (fraction of control) [16]: 0.275 (inactive)
- inhibition [17]: 0% (inactive)
- differentiation response [18]: -1.65% (inactive)

SMILES: O=C(O)Cc1ccc(-c2ccccc2)cc1
- percent of DMSO control GFP [1]: 89.4% (inactive)
- GFP response vs DMSO [2]: 96.3% (inactive)
- percent response of DMSO control [3]: 65.4% (inactive)
- GFP response vs DMSO [4]: 196% (active)
- GFP response, % of DMSO [5]: 76.9% (inactive)
- GFP response vs DMSO [6]: 96.5% (inactive)
- GFP response vs DMSO [6, 21]: 93.3%
- GFP response vs DMSO [6, 22]: 95.9%
- GFP response relative to DMSO [7]: 115% (inactive)
- GFP response relative to DMSO [7, 23]: 116%
- GFP response relative to DMSO [7, 24]: 114%
- GFP response vs DMSO [8]: 102% (inactive)
- GFP response, % of DMSO [9]: 102% (inactive)
- GFP response, % of DMSO [9, 21]: 91.5%
- GFP response, % of DMSO [9, 22]: 103%
- double positive events [10]: 65.8%
- vesicle binding response [10]: 5570% (inactive)
- inhibition [19]: 2.3% (inactive)
- superoxide response (% of plate) [20]: 118% (inactive)
- aptamer binding inhibition [11]: 3% (inactive)
- response [12]: 2.38% (inactive)
- inhibition [13]: 22.4% (inactive)
- response [14]: -1.1% (inactive)
- binding (% of control) [15]: 99.5% (inactive)
- efflux inhibition (fraction of control) [16]: -0.42 (inactive)
- inhibition [17]: 8% (inactive)
- differentiation response [18]: -24.8% (inactive)

SMILES: Nc1[nH]c(=O)ncc1F
- percent of DMSO control GFP [1]: 84.2% (active)
- GFP response vs DMSO [2]: 107% (inactive)
- percent response of DMSO control [3]: 87.1% (inactive)
- GFP response vs DMSO [4]: 113% (inactive)
- GFP response, % of DMSO [5]: 80.8% (inactive)
- GFP response vs DMSO [6]: 74.7% (inactive)
- GFP response vs DMSO [6, 21]: 70.4%
- GFP response vs DMSO [6, 22]: 78.1%
- GFP response relative to DMSO [7]: 107% (inactive)
- GFP response relative to DMSO [7, 23]: 95%
- GFP response relative to DMSO [7, 24]: 111%
- GFP response vs DMSO [8]: 106% (inactive)
- GFP response, % of DMSO [9]: 80.6% (inactive)
- GFP response, % of DMSO [9, 21]: 79.7%
- GFP response, % of DMSO [9, 22]: 81.6%
- double positive events [10]: 61.3%
- vesicle binding response [10]: 142% (inactive)
- inhibition [19]: 10% (inactive)
- superoxide response (% of plate) [20]: 67.3% (inactive)
- aptamer binding inhibition [11]: 0% (inactive)
- inhibition [13]: 27% (inactive)
- response [14]: -5.4% (inactive)
- binding (% of control) [15]: 108% (inactive)
- efflux inhibition (fraction of control) [16]: 0.33 (inactive)
- inhibition [17]: 1% (inactive)
- differentiation response [18]: 7.87% (inactive)
